# High-throughput results (PubChem BioAssay)
# Kir21 inh: Kir2.1 (mouse) channel inhibition | HEK293-Kir2.1, FluxOR thallium flux fluorescence; hits give low values | B-score at 10 µM | 310,000 tested, 0.85% active;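 active means fluorescence ratio B-score at or below minus 3 SD of library scores, with starting-brightness B-score within 2 SD, cut at about -4.2 in these data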;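 further: channel flux triggered by added potassium and thallium sulfate stimulus; B-score of peak minus minimum fluorescence over baseline after thallium stimulus; more negative B-score means stronger Kir2.1 block with less thallium influx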
# Target sequence (P35561 whole entry, looked up): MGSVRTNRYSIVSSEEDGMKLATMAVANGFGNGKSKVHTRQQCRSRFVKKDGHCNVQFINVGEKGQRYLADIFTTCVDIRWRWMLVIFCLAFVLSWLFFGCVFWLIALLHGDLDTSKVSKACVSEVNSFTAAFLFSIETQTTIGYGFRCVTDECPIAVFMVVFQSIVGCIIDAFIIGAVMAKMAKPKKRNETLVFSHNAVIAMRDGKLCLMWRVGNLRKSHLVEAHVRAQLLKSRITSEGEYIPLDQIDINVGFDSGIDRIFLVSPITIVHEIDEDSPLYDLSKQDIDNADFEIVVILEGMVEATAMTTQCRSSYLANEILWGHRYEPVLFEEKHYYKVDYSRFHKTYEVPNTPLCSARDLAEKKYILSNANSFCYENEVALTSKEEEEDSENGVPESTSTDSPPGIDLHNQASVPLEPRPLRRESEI
# KCNK9 inh: blocks the human KCNK9 two-pore domain potassium channel. HEK293 KCNK9, FluxOR thallium flux fluorescence; hits give low values. B-score at 10 µM. 310,000 tested, 1.2% active;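 active means ratio B-score over 3 SD below the library mean, with starting fluorescence within 5 SD of its mean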;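 further: negative B-score means less thallium flux so channel inhibition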
# TMEM16A inh: inhibitors of mouse TMEM16A calcium-activated chloride channel | 310,000 tested, 1.2% active | HEK293 TMEM16A/YFP iodide influx fluorescence, ionomycin | normalized B-score (activity score, 25-100; higher = stronger inhibition) at 10 µM | Q8BHY3;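 active means ratio plate-corrected score three or more library SD toward inhibition, starting fluorescence score within five deviations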;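 further: score derived from kinetic fluorescence span divided by baseline fluorescence per well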
# KCNK3 inh: human KCNK3 channel inhibition, primary screen. 340,000 tested, 0.84% active. CHO-KCNK3 thallium flux, FluxOR fluorescence; hits give low values. O14649. B-score at 10 µM. AID 602410;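 active means B-score under library mean minus 4 SD, starting fluorescence ratio at most library mean plus 5 SD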;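 further: more negative B-score means stronger inhibition of thallium flux through KCNK3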
# TMEM16A act: activators or potentiators of mouse TMEM16A chloride channel | Q8BHY3 | HEK293 TMEM16A/YFP-H148Q/I152L, iodide quench fluorescence; hits give low values | B-score at 10 µM | 340,000 tested, 0.3% active | AID 623877;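 active means fluorescence-ratio B-score plate-corrected deviation score at least 3 library SD below zero, with starting fluorescence score within 5 deviations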;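 further: channel opened by trigger with iodide after compound preincubation; score built on the fluorescence ratio of max minus min over baseline; more negative score means more quench and so TMEM16A activation or potentiation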
# * marks the source's active call; other numbers are inactive results; i = inactive; . = not tested or not shown. A selection: hits, their analogues and other compounds. The true share with any hit is near 3.5%.
SMILES,Kir21 inh,KCNK9 inh,TMEM16A inh,KCNK3 inh,TMEM16A act
OCCCNCc1ccc(N(c2ccccc2)c2ccccc2)cc1,-11.6*,i,i,i,i
CC(=O)Nc1ccc(S(=O)(=O)NC(C)CCc2ccccc2)cc1 (configuration not stated),-0.69,i,i,i,i
O=C(CN1c2cccc3cccc(c23)S1(=O)=O)Nc1ccccc1F,0.98,i,i,i,-7.79*
N/C(=N\OS(=O)(=O)c1ccc2ccccc2c1)c1ccncc1,-2.38,i,i,i,i
c1ccc(Cc2nc3ccccc3n2Cc2ccccc2)cc1,-7.25*,i,i,i,i
CC(C)CCNC(=O)C1CC(c2cccc(F)c2)=NO1 (configuration not stated),2.52,i,i,i,i
O=C1CCC(C(=O)Nc2ccccc2N2CCOCC2)=NN1,-0.08,i,i,i,i
CCOc1ccccc1C(=O)OCC(=O)Nc1cc(S(=O)(=O)N2CCOCC2)ccc1C,.,.,.,i,-42*
CC(C)CC(C(=O)NCC1CCCO1)N(C(=O)Cn1nnc(-c2ccc(F)cc2)n1)c1ccccc1F (configuration not stated),0.03,i,i,i,i
CCOC(=O)c1c(NC(=O)CSc2nnc(-c3c[nH]c4ccccc34)n2C)sc2c1CCCC2,0,i,i,i,-21.5*
C[C@H]1COC2=C1C(=O)C(=O)c1c2ccc2c1CCCC2(C)C,-5.44*,i,i,-8.71*,i
O=C(O)CSc1nnc(Cc2ccccc2)n1-c1ccccc1,-0.35,i,i,i,i
CCCCCSc1nnc2c(n1)OC(C)N(C(C)=O)c1ccccc1-2 (configuration not stated),-0.33,i,i,-10.3*,i
Cc1cc(-c2ccccc2)n[nH]1,1.24,i,i,i,i
Cc1cc(C)cc(C(=O)Nc2ccc(N3CCN(C(=O)c4ccco4)CC3)cc2)c1,0.01,i,i,i,i
CCN(CC(=O)Nc1c(F)cccc1F)C(=O)c1ccc(S(=O)(=O)N2CCCC2)cc1,1.42,i,i,i,i
O=C(N/N=C/c1ccc(N2CCOCC2)cc1)c1ccncc1,.,.,.,i,i
COC(=O)c1ccc(/C(O)=C(\C#N)c2nc3ccccc3s2)cc1,2.35,i,25*,i,i
CCCC(=O)N=c1sc2c(OC)ccc(OC)c2n1C,0.61,i,i,i,i
Cn1nc([N+](=O)[O-])nc1N1CCOCC1,-0.08,i,i,i,i
C=C(C)C1Cc2c(C)nn(-c3ccccc3)c2C1 (configuration not stated),0.29,i,i,i,i
Cc1ccc(C(=O)Oc2ccc([N+](=O)[O-])cc2)cc1S(=O)(=O)N1CCCCCC1,-1.72,-8.06*,i,i,i
CC(=O)c1c(C)[nH]c(C(=O)Nc2c(C)n(C)n(-c3ccccc3)c2=O)c1C,0.29,i,100*,i,i
CC(C)CCNC(=O)CN(Cc1cccs1)C(=O)CCC(=O)Nc1nccs1,-0.3,i,i,i,i
COc1ccc(N(C)S(=O)(=O)c2cccc(C(=O)NC3CCCC(C)C3C)c2)cc1 (configuration not stated),-0.19,i,i,i,i
SMILES,Kir21 inh,KCNK9 inh,TMEM16A inh,KCNK3 inh,TMEM16A act
COc1ccccc1C1(CCNC(C)c2cccs2)CCOC(C(C)C)C1 (configuration not stated),-8.9*,i,i,i,i
CCN(CC1COc2ccccc2O1)S(=O)(=O)c1ccc(C)cc1 (configuration not stated),-4.84*,i,i,i,i
O=C(NCCC1=CCCCC1)c1ccc(-n2cncn2)c([N+](=O)[O-])c1,-0.1,i,i,i,i
CC[C@@H](C(=O)[C@@H](C)[C@@H](O)[C@H](C)CCc1ccc(C)c(O)c1C(=O)O)[C@H]1O[C@](CC)([C@H]2CC[C@](O)(CC)[C@H](C)O2)C[C@@H]1C,-1.35,i,100*,i,-5.53*
CCc1ccc(CN(C)C(=O)c2cc(COc3ccc(OC)cc3Cl)on2)nc1,-2.39,i,i,i,i
CC(C)C(NC(=O)c1ccc(Cl)c([N+](=O)[O-])c1)C(=O)NCc1ccccn1 (configuration not stated),.,.,.,i,i
CCOC(=O)CSc1nnc(NC(=O)c2cccc(S(=O)(=O)N3CCCCCC3)c2)s1,-0.01,i,25*,i,i
CCN(Cc1ccccc1)S(=O)(=O)c1ccc(S(=O)(=O)N(Cc2cccc(OC)c2)CC2CCCO2)cc1 (configuration not stated),0.24,i,25*,i,i
CCc1cccc(C)c1NC(=O)CCCN1C(=O)CN(C)C1=O,.,.,.,i,i
CN(CC(=O)Nc1ccc(Br)cc1)Cc1ccccc1,1.55,-6.81*,i,i,i
CCN(CC)CCCN(Cc1cc2cc3c(cc2[nH]c1=O)OCO3)C(=S)Nc1ccc(OC)cc1,0.16,i,i,i,i
Clc1cccc(-c2ccc(-c3nc4ccccn4c3NCc3ccccc3)cc2)c1,.,.,.,-9.62*,i
O=C(c1ccc(N2CCCCCC2)c([N+](=O)[O-])c1)N1CCc2ccccc21,0.2,-7.37*,i,.,.
O=C(O)c1ccc(-n2nnnc2Oc2cccc3cccnc23)cc1,-0.33,i,i,i,i
COc1cc2c(cc1OC)CN(C(=O)c1nn(Cc3ccccc3)c(=O)c3ccccc13)CC2,.,.,.,-9.27*,i
Cc1ccc(C)c(C(=O)Nc2ccncc2)c1,1.95,i,i,i,i
COCCNC(=O)/C(C#N)=C/c1ccc(OC(=O)c2cccs2)c(OC)c1,-6.02*,i,.,i,i
CCOc1cc(O)c(-c2[nH]ncc2-c2nc(C)cs2)cc1CC,0.23,i,25*,i,i
Nc1nonc1C(=O)NCCNCc1cc(Br)ccc1OCc1ccccc1F,-0.51,i,100*,i,i
CN(C)CCCN(C(=O)c1ccc2c(c1)OCCO2)c1nc2ccc(Cl)cc2s1,-9.87*,i,i,i,i
N#C/C(=C\c1ccc(O)c(O)c1)C(=O)Nc1ccccc1,.,.,i,i,-5.2*
CC(C)c1nc2oc3c(=O)[nH]cnc3c2c2c1COC(C)(C)C2,1.81,i,i,i,i
CC(OC(=O)c1cccc(S(=O)(=O)Nc2cccc(C(F)(F)F)c2)c1)C(=O)Nc1ccc2c(c1)OCCO2 (configuration not stated),0.97,i,100*,i,i
Cc1nnc(Sc2cc(NCCCO)c([N+](=O)[O-])c3nonc23)s1,-7.11*,-7.22*,.,i,i
O=C(NNC(=O)C1CCCCC1)c1ccc(Br)cc1,-0.08,i,i,i,i
COc1ccc(NC(=O)C2C3C=CC4(O3)C2C(=O)N(CCN2CCCCC2)C4C(=O)NC2CCCC(C)C2C)cc1 (configuration not stated),-1.46,i,i,i,i
